Screens (PubChem)
Pol kappa inh-1 – qHTS for Inhibitors of Polymerase Kappa | DNA polymerase kappa (Homo sapiens), Q9UBT6 | actives 0.53% (n = 400,000) | purified Pol kappa, fluorescent DNA synthesis assay, 10 min | AID 588579, 2011 | Potency, µM (doses to about 107 µM), actives largely listed as inhibitors
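Kinetic fluorescence readout at 0 and 10 min followed reaction start with substrate at 50 nM final. Beforehand, enzyme (10 nM Pol kappa) stood 15 min with compound at room temperature; buffer-only wells were negative controls.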
PI5P4K alpha inh – qHTS for Inhibitors of phosphatidylinositol 5-phosphate 4-kinase (PI5P4K). actives 1.2% (n = 330,000). Phosphatidylinositol 5-phosphate 4-kinase type-2 alpha (Homo sapiens), P48426. max response, %. PI5P4Kalpha enzyme, ADP-Glo luminescence, 60 min; active compounds read low; active means max response of -50% or lower; inconclusive means between -30% and -50%; inactive means -30% or higher; further: value at the top dose of about 77 µM
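ADP-Glo luminescence end-point after a 60 min room-temperature kinase reaction. PI5P4Kalpha and substrate in HEPES pH 7.4 buffer with EGTA, 0.1% CHAPS and 5% DMSO; ATP at 5 microM final.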
WRN helicase inh – qHTS for Inhibitors of WRN Helicase | Bifunctional 3'-5' exonuclease/ATP-dependent helicase WRN (Homo sapiens), Q14191 | WRN helicase unwinding, fluorescent forked duplex, kinetic | Potency, µM (titrated, usually from 114 µM), most hits filed as inhibitors | actives 0.46% (n = 360,000) | AID 651768, 2012; further: nearly all actives have a fitted effect of over 55% in size
Target sequence (Q14191 whole entry, looked up): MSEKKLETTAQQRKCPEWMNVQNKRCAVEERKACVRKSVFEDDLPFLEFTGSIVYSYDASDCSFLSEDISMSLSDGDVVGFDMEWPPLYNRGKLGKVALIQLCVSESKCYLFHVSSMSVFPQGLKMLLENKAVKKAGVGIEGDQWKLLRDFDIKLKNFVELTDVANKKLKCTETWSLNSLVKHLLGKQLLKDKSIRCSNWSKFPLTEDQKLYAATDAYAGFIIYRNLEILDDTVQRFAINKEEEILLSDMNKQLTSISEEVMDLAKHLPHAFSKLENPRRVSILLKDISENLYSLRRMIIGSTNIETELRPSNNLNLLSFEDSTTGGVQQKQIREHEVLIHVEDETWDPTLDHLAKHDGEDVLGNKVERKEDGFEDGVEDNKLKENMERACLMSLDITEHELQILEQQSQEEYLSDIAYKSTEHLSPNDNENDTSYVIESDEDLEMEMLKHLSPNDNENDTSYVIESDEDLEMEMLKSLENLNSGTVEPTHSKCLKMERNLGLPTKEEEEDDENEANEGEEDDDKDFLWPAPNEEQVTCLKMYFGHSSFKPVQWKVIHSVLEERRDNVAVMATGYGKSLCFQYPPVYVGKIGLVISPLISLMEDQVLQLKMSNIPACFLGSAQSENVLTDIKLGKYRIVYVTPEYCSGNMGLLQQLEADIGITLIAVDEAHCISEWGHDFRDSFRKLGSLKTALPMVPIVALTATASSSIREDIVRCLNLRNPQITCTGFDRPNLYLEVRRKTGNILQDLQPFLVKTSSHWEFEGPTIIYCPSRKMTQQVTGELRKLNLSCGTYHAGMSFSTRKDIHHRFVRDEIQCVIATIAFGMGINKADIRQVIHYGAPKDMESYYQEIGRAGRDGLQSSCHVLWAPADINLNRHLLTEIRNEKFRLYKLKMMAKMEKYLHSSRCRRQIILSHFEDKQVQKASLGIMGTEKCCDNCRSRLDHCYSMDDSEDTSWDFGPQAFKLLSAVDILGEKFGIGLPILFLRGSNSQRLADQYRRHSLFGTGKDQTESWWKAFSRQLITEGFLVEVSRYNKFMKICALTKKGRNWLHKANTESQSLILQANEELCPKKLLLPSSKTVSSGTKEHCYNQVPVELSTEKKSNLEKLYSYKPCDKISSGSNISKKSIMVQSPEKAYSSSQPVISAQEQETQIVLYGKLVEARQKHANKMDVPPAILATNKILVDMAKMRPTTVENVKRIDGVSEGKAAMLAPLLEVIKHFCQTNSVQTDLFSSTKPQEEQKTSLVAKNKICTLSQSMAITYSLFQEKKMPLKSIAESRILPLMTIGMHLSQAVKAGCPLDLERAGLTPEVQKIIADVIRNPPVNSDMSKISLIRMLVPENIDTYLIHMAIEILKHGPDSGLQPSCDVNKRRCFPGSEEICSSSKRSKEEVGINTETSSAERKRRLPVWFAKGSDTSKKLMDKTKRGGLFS
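Primary qHTS, 1536-well format. 20 nM WRN + compound, 15 min RT; start with 100 nM forked fluorophore/quencher duplex, 2 mM ATP (final); kinetic read ex 525/em 598 nm.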
Pol eta inh-1 – qHTS for Inhibitors of Polymerase Eta; recombinant Pol eta, fluorescent DNA replication assay; actives 1.2% (n = 390,000); Potency, µM (highest dose often 114 µM), hits mostly inhibitors; AID 588591, 2011
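Pol eta (10 nM) was preincubated with compounds for 15 min at room temperature, after which fluorescent replication substrate (50 nM final) was added to start the reaction. Fluorescence was read kinetically at 0 and 10 min.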
POLB inh – qHTS Assay for Inhibitors of DNA Polymerase Beta. P06746. AID 485314, 2010. Pol beta primer extension/strand displacement, fluorescence kinetic. Potency, µM (doses to about 114 µM), usual class: inhibitors. actives 1.3% (n = 340,000)
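Pol beta (10 nM) and compounds were preincubated 15 min at room temperature, then 50 nM substrate (final) started primer extension/strand displacement. Reads were taken at 0 and 10 min; concentration-response data were fitted to a four-parameter Hill equation.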
Pol iota inh – qHTS for Inhibitors of Polymerase Iota; DNA polymerase iota (Homo sapiens), Q9UNA4; Potency, µM (highest dose often 115 µM), most hits filed as inhibitors; Pol iota fluorescent replication assay, 10 min; AID 588590, 2011; actives 1% (n = 390,000)
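Fluorescent replication assay read twice, at 0 min and 10 min after adding 50 nM (final) substrate. Enzyme (10 nM) and compounds were first incubated 15 min at room temperature; enzyme-free buffer wells were negative controls.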
GALK confirm – Confirmation Assay for Inhibitors of Human Galactokinase (GALK). shares compounds with Pol eta inh-1. purified GALK, Kinase-Glo ATP depletion luminescence. Potency, µM (titrated, usually from 115 µM), hits mostly inhibitors. actives 70% (n = 150)
Redox cycling – Confirmatory Assay for Inhibitors of Human Galactokinase (GALK): Phenol-HRP redox assay counterscreen; actives 40% (n = 150); AID 2035, 2009; Potency, µM (top dose mostly 115 µM), usual class: inhibitors; Phenol red-HRP H2O2 redox cycling, absorbance 600 nm; shares compounds with Pol eta inh-1
HEK293 tox – Secondary Assay for Inhibitors of Human Galactokinase (GALK): HEK-293 Cell Viability Assay | actives 10% (n = 170) | Potency, µM (highest dose often 46.1 µM), actives largely listed as inhibitors | HEK-293 viability, ATP luminescence (CellTiter-Glo), 24/48 h | shares compounds with Pol eta inh-1
Pol kappa inh-2 – qHTS for Inhibitors of Polymerase Kappa: Confirmatory Assay for Cherry-picked Compounds | AID 720501, 2013 | Potency, µM, hits mostly inhibitors | shares compounds with Pol eta inh-1 | purified Pol-kappa, fluorescent strand-displacement substrate | actives 76% (n = 920)
Pol eta inh-2 – qHTS for Inhibitors of Polymerase Eta: Confirmatory Assay for Cherry-picked Compounds. shares compounds with Pol eta inh-1. Pol eta primer extension, TAMRA/BHQ fluorescence, 10 min. Potency, µM, actives largely listed as inhibitors. actives 64% (n = 2,600). AID 720502, 2013
A number is an active result; . = inactive; ? = inconclusive; / = not tested or not shown; ! = not active in a repeat; [ ] = another dose, or the depositor's remark. Hits are enriched below; roughly 2.8% of the tested compounds scored in any of these assays. Unless noted, the call rests on the fitted dose curve; in most records, active means well fitted curve in the direction sought with a large enough effect; inconclusive means small, poorly fitted or top-dose-only effect, or another doubt; inactive means no such curve, though single readings can be large; an effect the other way counts as inactive or inconclusive.

SMILES	Pol kappa inh-1	PI5P4K alpha inh	WRN helicase inh	Pol eta inh-1	POLB inh	Pol iota inh	Pol eta inh-2	others
Cc1cc(C(=O)N/N=C/c2ccc(Br)o2)n[nH]1	.	.	.[11.6 µM]	.	.	?	/
CC(C)(C)n1ncc2c(=O)n(Cc3ccc(SC(F)(F)F)cc3)cnc21	.	/	/	/	/	.	/
CS(=O)(=O)c1ccc(C(=O)OC2CCOC2=O)cc1[N+](=O)[O-] (stereo not drawn)	.	.	.	20µM	?	?	38
CN(CCOc1ccccc1)C(=O)CCc1nc2sc3c(c2c(=O)[nH]1)CCCC3	.	?	.[11.6 µM]	?	?	25.1µM	?
CSC1=C(C#N)C(=O)NC(c2ccccc2O)S1 (stereo not drawn)	.	.	.	.	.	.	/
COc1ccc(C2Nc3ccccc3C(=O)N2Cc2ccco2)cc1 (stereo not drawn)	.	/	/	/	/	.	/
CCOc1ccc(-c2c(C)nn3c(C)c(C(=O)NCc4cccc(OC)c4)cnc23)cc1OCC	.	/	/	/	.	.	/
CCOCCCn1c(SCC(=O)Nc2ccc(OC)cc2)nc2ccccc2c1=O	.	.	.	.	.	.	/
O=C(CCCCCN1CCN(c2ccccc2-c2ccccc2)CC1)NC1CCCc2ccccc21 (stereo not drawn)	.	/	/	/	/	/	/
CCn1nc([N+](=O)[O-])c(C(C#N)c2nc3cc(C(F)(F)F)ccc3s2)c(Cl)c1=O (stereo not drawn)	.	/	?	89µM	56µM	?	/	Pol kappa inh-2=60
COc1ccc(C2=Nn3c(nnc3-c3ccccc3Cl)SC2)cc1OC1CCCC1	?	/	/	.	/	.	/	Pol kappa inh-2=16.8
O=C(O)c1[nH]c2ccc(Cl)cc2c1CC(=O)N1CCN(C(=O)c2ccco2)CC1	50µM	?	?	7.1µM	13µM	?	30
CCOc1ccc(CCNC(=O)c2cc3cc4ccc(OC)cc4nc3s2)cc1OCC	.	/	/	.	.	.	/
C/C(N)=C(/C#N)C(=O)CSc1nnnn1-c1ccccc1	.	?	.	16µM	35µM	?	27
Cc1nc(SCc2ccccc2Cl)c(C#N)c(C)c1C	.	/	/	.	.	.	/
O=C(O)CCCN1C(=O)/C(=C/c2ccncc2)SC1=S	.	.	.	.	.	?	/
NS(=O)(=O)c1ccc(CCNC(=O)CSc2ccsc2[N+](=O)[O-])cc1	?	-66.5	.[11.6 µM]	22.4µM	.	?	?
O=C(Cn1c(=O)oc2ccccc21)N1CCN(S(=O)(=O)c2ccccc2)CC1	.	.	.	.	/	.	/
CC(/C=C1\SC(=S)N(CCC(=O)Nc2cccc(C(=O)O)c2)C1=O)=C\c1ccccc1	.	-76.7	79.4µM	?	?	.	?	Pol kappa inh-2=?
O=C(COC(=O)c1cnccn1)Nc1c(Cl)cc(Cl)cc1Cl	.	.	.	.	/	.	/
Cc1ccc(S(=O)(=O)/C=C\C#N)cc1	.[19.4 µM]	/	/	/	/	/	/
Cc1cc(C)n2nc(C(=O)OCC(=O)NC3CCS(=O)(=O)C3)nc2n1 (stereo not drawn)	/	.	.	.	/	/	/
COc1ccc(/C=N/NC(=O)c2ccc(O)cc2O)cc1CSc1ccccn1	79.4µM	-71.0	?	14.1µM	20µM	?	?
COc1ccc(C/C(O)=C(\C#N)c2nc3ccccc3s2)cc1	.	/	.	.	.	.	/	GALK confirm=42µM;Redox cycling=.;HEK293 tox=.
CCc1ccccc1NC(=O)C1CCC(CNS(=O)(=O)c2ccc3c(c2)CC(C)N3C(C)=O)CC1 (stereo not drawn)	.	/	/	.	.	.	/
SMILES	Pol kappa inh-1	PI5P4K alpha inh	WRN helicase inh	Pol eta inh-1	POLB inh	Pol iota inh	Pol eta inh-2	others
O=C(OCc1cc(=O)n2ccsc2n1)c1ccccc1NCCO	?	?	.[11.6 µM]	22µM	/	20µM	?
Cc1cc(C(=O)N/N=C/c2cc(Br)c(Br)o2)n[nH]1	79µM	.	?	18µM	45µM	14µM	60	Pol kappa inh-2=47
COc1cc(/C=N/n2c(-c3ccccc3)n[nH]c2=S)ccc1O	.	.	.	.	.	.	/
O=C(O)c1ccc(Nc2ncc([N+](=O)[O-])cc2[N+](=O)[O-])cc1	.	.	.[11.6 µM]	31.6µM	.	?	67.5
COc1ccc(OCC(=O)N/N=C/c2cccn2-c2cccc(C(=O)O)c2)cc1	79µM	.	?	5µM	/	10µM	30	Pol kappa inh-2=21
COC(=O)c1ccc(Oc2cc(C)nc(NCc3ccccc3)n2)cc1	.	.	.	.	.	.	/
CCOc1cc(/C=C2/SC(=S)NC2=O)ccc1OC(=O)c1ccco1	.	-86	.[11.6 µM]	?	?	?	?
COc1cc(/C=C2\S/C(=N/S(=O)(=O)c3ccc(C)cc3)NC2=O)c([N+](=O)[O-])cc1OC	.	.	.	.	.	.	/
NS(=O)(=O)c1ccc(NC(=O)CSc2nnc(NC3CC3)s2)cc1	?	?	?	20µM	/	40µM	67
Cc1ccc2oc(-c3cccc(NC(=O)c4ccc(N5CCC(C)CC5)c([N+](=O)[O-])c4)c3)nc2c1	.	/	/	.	.	.	/
O=C(O)c1cccc(S(=O)(=O)N2CCC(n3nnc4cc(C(F)(F)F)ccc43)CC2)c1	.	.	.	.	.	.	/	GALK confirm=?;Redox cycling=.;HEK293 tox=.
Oc1ccc2ccccc2c1/C=N/c1nc2c(s1)CCCC2	.	.	.	.	.	?	/
CNC(=O)c1c[nH]c2ccc(S(=O)(=O)Nc3ccccc3F)cc2c1=O	.	.	.	?	?	.	/
